Shown are actives, neighbours in structure and some others; about 5.2% of the full set was active somewhere.
A3G deaminase = blocks human APOBEC3G single-stranded DNA deamination. Q9HC16. recombinant A3G, ssDNA deamination FAM/TAMRA fluorescence. inhibition, % at 20 µM. 330,000 compounds, 0.28% hits;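 active = inhibition of at least 40% at 20 µM, with no more than 30% in the related APOBEC3A deaminase screen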;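 also: plate controls were DMSO wells with A3G for no effect and wells lacking A3G enzyme for full effect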
Yeast superoxide = lowers age-related superoxide in aged yeast cells; 330,000 compounds, 0.18% hits; superoxide response (% of plate mean), % at 10 µM; S. cerevisiae aged cells, superoxide DHE fluorescence; stronger effect = lower value;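 active = superoxide response under a set limit, about three screen SD below normal, cut at about 65% in these data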;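 also: yeast aged for seven days with compound at 30 °C before DHE staining; 100% = average MFI of all compound-treated wells on the plate with controls excluded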
ALR inh = blocks human ALR sulfhydryl oxidase activity. P55789. purified ALR, DTT oxidation, H2O2 HRP-luminol luminescence. inhibition, % (concentration not given with the values). 290,000 compounds, 3.8% hits. AID 485317;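 active = mean replicate inhibition above about 79%, with every replicate also reaching it, limit read from the data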
Target sequence (P55789 whole entry, looked up): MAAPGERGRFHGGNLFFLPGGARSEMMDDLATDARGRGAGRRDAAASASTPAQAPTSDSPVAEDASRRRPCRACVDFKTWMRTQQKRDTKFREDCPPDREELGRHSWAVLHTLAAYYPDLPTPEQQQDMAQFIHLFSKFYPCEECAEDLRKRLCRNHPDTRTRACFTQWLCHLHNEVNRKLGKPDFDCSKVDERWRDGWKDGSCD
APOBEC3A inh = inhibitors of human APOBEC3A DNA deaminase; recombinant A3A, FAM/TAMRA ssDNA deamination fluorescence; inhibition, % at 20 µM; 330,000 compounds, 0.41% hits;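 active = at least 40% inhibition at 20 µM here, with at most 30% in a related deaminase screen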;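 also: plate controls were A3A with DMSO for no effect and wells lacking A3A enzyme for full effect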
Target sequence (P31941 whole entry, looked up): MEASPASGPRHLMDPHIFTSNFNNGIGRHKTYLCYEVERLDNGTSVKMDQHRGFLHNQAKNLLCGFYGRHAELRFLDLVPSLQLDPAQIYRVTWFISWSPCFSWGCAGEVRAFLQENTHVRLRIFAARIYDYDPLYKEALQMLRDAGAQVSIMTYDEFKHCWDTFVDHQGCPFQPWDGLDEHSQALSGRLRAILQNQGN
CendR NRP1 mod = modulators of CendR peptide binding to human neuropilin-1 | O14786 | FAM-RPARPAR peptide binding to NRP-1, fluorescence polarization | inhibition, % at 25 µM | 360,000 compounds, 0.85% hits | AID 602438;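 active = inhibition or corrected inhibition above about 18%, plus a signal ratio from 0.5 to 1.5, limit read from the data, passing the limit was not always enough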
M18AAP inhibitor = blocks P. falciparum M18 aspartyl aminopeptidase; recombinant PfM18AAP, H-Glu-NHMec fluorogenic cleavage; inhibition, % at 7.35 µM; 290,000 compounds, 1.2% hits;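 active = inhibition above the campaign mean inhibition over all tested compounds plus 3 SD, cut at about 28% in these data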;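 also: 0% = plate median of test compound wells and 100% = 2 mM ZnCl2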
* marks the source's active call; other numbers are inactive results; ? = inconclusive; / = no result given.

SMILES | A3G deaminase | Yeast superoxide | ALR inh | APOBEC3A inh | CendR NRP1 mod | M18AAP inhibitor
c1cn2c(Nc3ccc4c(c3)OCCO4)c(-c3ccc(N4CCOCC4)cc3)nc2cn1 | -1 | 108 | ? | 1 | 3 | 1
O=C(CCc1ccccc1)N1CCCC(Nc2ccc(F)cc2)C1 (stereo not drawn) | -6 | 119 | 98* | 2 | 2 | 2
COc1ccc(-n2nnnc2SCC(=O)Nc2cccc(NC(C)=O)c2)cc1OC | -3 | 121 | 99* | -5 | -1 | -7
Cc1cccc(N(C(=O)c2ccc(Cl)cc2)C2CS(=O)(=O)CC2OC(=O)c2ccc(Cl)cc2)c1 (stereo not drawn) | -1 | 102 | -4 | -1 | 10 | 2
CCOC(=O)C1CCCN(C(=O)c2ccc3ncsc3c2)C1 (stereo not drawn) | -3 | 113 | 96* | -1 | 6 | /
c1ccc(-c2cc(-c3ccccc3)ncn2)cc1 | -10 | 92 | 2 | -2 | 10 | /
COc1ccc2c3c([nH]c2c1)C(C)N(C(C)=O)CC3 (stereo not drawn) | -6 | 88 | 97* | -5 | 5 | 5
CCCn1c(SCC(=O)NCCc2ccccc2)nnc1-c1ccccn1 | 0 | 99 | -7 | 1 | 5 | 2
CCOC(=O)Nc1sc(=S)n(C)c1C | 2 | 98 | 93* | 1 | -1 | 3
CC(=O)c1c(C)[nH]c(C(=O)OCC(=O)NCc2cccs2)c1C | -3 | 98 | / | -2 | 21* | /
C=CCN1C=C2C(=O)C(C)(OC(=O)CCC(=O)OC)C(=O)C=C2C=C1C1CC1 (stereo not drawn) | -4 | 101 | -24 | -2 | 38* | /
CCc1ccc(/C=C2\SC(=S)N(CCCC(=O)N(CCO)c3ccccc3)C2=O)cc1 | / | / | / | / | 28* | /
O=C(OCc1ccccc1)Oc1cncc(C(=O)O)c1 | -2 | 128 | 98* | -3 | -9 | 3
Cc1c(Nc2nc3ccccc3nc2NS(=O)(=O)c2ccccc2)c(=O)n(-c2ccccc2)n1C | -3 | 85 | 8 | -4 | 6 | -1
CC1=NN(C(N)=S)C(=O)C1N=Nc1ccccc1C(=O)O (stereo not drawn) | -5 | 101 | 0 | 2 | 10 | -2
Nc1ccc2nc(CCCCCCCCc3nc4ccc(N)cc4[nH]3)[nH]c2c1 | 1 | 112 | 96* | 1 | 5 | -2
COc1ccc(N2CCN(CCNC(=O)CCNS(=O)(=O)c3cccs3)CC2)cc1 | -2 | 102 | 93* | -1 | -12 | 2
CCC1CCCCN1S(=O)(=O)c1ccc(NC(=O)c2nc(S(C)(=O)=O)ncc2Cl)cc1 (stereo not drawn) | -4 | 100 | 77* | -3 | 11 | -94
O=C(Nc1cccc2ncccc12)c1ccc(F)cc1 | -5 | 108 | -8 | -2 | -15 | -4
Cn1c(N)c(C(=O)COC(=O)/C=C/c2ccc(Cl)c(Cl)c2)c(=O)n(C)c1=O | -5 | 91 | / | 1 | 25* | /
COC(=O)c1ccc(NC(=S)Nc2ccc(O)cc2)cc1 | -6 | 109 | 99* | -3 | -5 | 13
O=C(CSc1nccc(=O)[nH]1)Nc1ccc2ccccc2c1 | -6 | 70 | 12 | -4 | -14 | /
CC(C)OP(=O)(c1ccc(N(C)C)cc1)C(O)c1c(Cl)cccc1Cl (stereo not drawn) | -5 | 94 | 4 | -3 | 2 | 4
O=[N+]([O-])c1ccc(CSc2ccccn2)cc1 | -8 | 103 | 10 | -5 | -11 | -1
Cc1ccc(S(=O)(=O)CCC(=O)N(CCCN2CCOCC2)c2nc3ccccc3s2)cc1 | 2 | 99 | 98* | 13 | 3 | /
SMILES | A3G deaminase | Yeast superoxide | ALR inh | APOBEC3A inh | CendR NRP1 mod | M18AAP inhibitor
Oc1ccc(N2CCN(Cc3ccc(OCCCN4CCCCC4)cc3)CC2)cc1 | 16 | 78 | 99* | 2 | 4 | 24
CCOc1cc(/C=N/NC(=O)c2ccccc2-n2cccc2)ccc1O | -5 | 113 | 99* | -4 | -1 | /
C=CCNC(=O)c1ccccc1S(=O)c1ccccc1C#N (stereo not drawn) | -2 | 82 | 99* | -2 | 20 | -2
CC(=O)NC(Cc1c[nH]c2ccccc12)C(=O)N1CCc2ccccc2C1 (stereo not drawn) | -4 | 93 | -3 | -3 | 14 | 2
Cc1csc(NC(=O)CSCC(=O)Nc2ccccc2)n1 | -6 | 104 | 92* | -3 | 0 | 4
Cc1ccc(C)c(S(=O)(=O)N/N=C/c2ccc(N(C)C)cc2)c1 | -3 | 88 | 99* | -3 | 8 | 6
COC1(OC)N=C(N)C2(C#N)C(c3ccc(C)cc3)C12C#N (stereo not drawn) | -2 | 96 | 6 | -1 | 2 | 0

Bioassay records: PubChem BioAssay, several laboratories
